# Measurements: PubChem BioAssay
# Activity calls are given as the source filed them.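 Rule for the calls, unless noted: active = visually confirmed hit in the image check and inhibition above 20%; inconclusive = visually confirmed hit but inhibition not above 20%; inactive = no visual hit in the image check.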 Where a SMILES comes first, the peptide text is derived from it. The star is where a group is joined. Boc = CC(C)(C)OC(=O)*
# Key:
# [1] = inhibitors of TNFa-induced NFkB p65 translocation, primary screen, imaging, HUVEC, MLSMR starter and 10KST1 sets (AID 438;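 active = inhibition above 20% together with a positive visual image hit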;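 note: compound added about 3h40 before a 20 min TNFalpha stimulation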;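 for inhibition: signal is the nuclear over cytoplasmic p65 intensity ratio per well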); conditions: HUVEC TNFa-induced p65 nuclear translocation; cell count: measured here: nuclei count (cytotoxicity indicator), at 2.08 µM; inhibition: at 2 µM, stronger effect = higher value, 0% TNFa-plus-vehicle, 100% no-TNFa wells
# [2] = inhibitors of mutant huntingtin aggregation, primary screen, imaging, exon1htt(103Q)mCFP cells, high-content imaging (AID 483;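 active = visual image review flags a hit and inhibition of aggregation exceeds 20%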;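 note: compound exposure lasted 3 days before fixation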;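 for nuclei count: percent of the per-plate median nuclei count of sample wells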); conditions: exon1htt(103Q)mCFP cell line, aggregate imaging, at 2 µM; inhibition of aggregation: stronger effect = higher value; nuclei count: measured here: cell count, toxicity
# [3] = inhibitors of E-selectin induction by TNFa, primary screen, imaging, HUVEC, immunofluorescence, MLSMR starter and 10KST1 sets (AID 487); conditions: HUVEC TNFalpha-induced E-selectin immunofluorescence imaging, at 2 µM; inhibition: stronger effect = higher value; nuclei count: measured here: cell number, toxicity;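 for inhibition: signal is fraction of cell area covered by stained E-selectin grains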;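 for nuclei count: 100% = median nuclei count of all wells on the same plate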
# [4] = target: Voltage-gated potassium channel subunit beta-2 (Rattus norvegicus) (UniProt P62483); experiment: KvBeta enzyme negative modulators, primary screen, biochemical, NADPH fluorescence (AID 622;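 active = fluorescence slope higher than the sample average by over 3 SD, cut at about -0.22 in these data, passing the limit was not always enough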;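 note: slope of raw intensity against log time taken from 70 to 1610 s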); conditions: recombinant KvBeta, 4-cyanobenzaldehyde reduction, at 10 µM, stronger effect = higher value
# [5] = target: Voltage-gated potassium channel subunit beta-2 (Rattus norvegicus) (UniProt P62483); experiment: KvBeta positive modulators, primary screen, biochemical, NADPH fluorescence (AID 623;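 active = NADPH fluorescence slope more negative than the mean of all samples by about 3 SD, 99.7% confidence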;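 note: fluorescence intensity change per second fitted from 20 to 320 s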); conditions: Recombinant KvBeta, NADPH fluorescence decrease slope, 10 min; at 10 µM; stronger effect = lower value
# [6] = target: Alpha-2C adrenergic receptor (Homo sapiens) (UniProt P18825); experiment: modulators of alpha2C/GIRK thallium flux, primary screen, cell-based, HEK293 alpha2C/GIRK1/2 (AID 624;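 active = fluorescence slope after compound addition differing from the mean of all screened samples at 99.7% confidence, in either direction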;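 note: slope of fluorescence ratio to pre-addition baseline per second over 15 to 24 s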); conditions: thallium flux BTC fluorescence, at 10 µM, actives lie on both sides
# [7] = inhibitors of Sendai virus-induced IRF3 signaling, primary screen, TLR/RLR signaling modifier project, cell-based, Sendai virus stimulus, luciferase, 10K MLSCN set (AID 602276;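 active = inhibition at or above 50% at 10 µM; inactive = inhibition below 50%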;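 note: firefly luciferase from ISG56 promoter only with Renilla not read in this screen; 0% = Sendai virus plus DMSO and 100% = medium plus DMSO without virus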); conditions: HEK293 RL24 IRF3 luciferase reporter, at 10 µM, stronger effect = higher value
# [8] = inhibitors of poly I:C-induced TLR3 signaling, primary screen, cell-based, poly I:C stimulus, luciferase, 10K MLSCN set (AID 602277;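 active = inhibition of the reporter signal at or above 50%; inactive = inhibition below 50%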); conditions: HEK293-TLR3 RL24 IRF3 luciferase reporter, at 10 µM, stronger effect = higher value
# Voltage-gated potassium channel subunit beta-2 (Rattus norvegicus), sequence (P62483 whole entry, looked up): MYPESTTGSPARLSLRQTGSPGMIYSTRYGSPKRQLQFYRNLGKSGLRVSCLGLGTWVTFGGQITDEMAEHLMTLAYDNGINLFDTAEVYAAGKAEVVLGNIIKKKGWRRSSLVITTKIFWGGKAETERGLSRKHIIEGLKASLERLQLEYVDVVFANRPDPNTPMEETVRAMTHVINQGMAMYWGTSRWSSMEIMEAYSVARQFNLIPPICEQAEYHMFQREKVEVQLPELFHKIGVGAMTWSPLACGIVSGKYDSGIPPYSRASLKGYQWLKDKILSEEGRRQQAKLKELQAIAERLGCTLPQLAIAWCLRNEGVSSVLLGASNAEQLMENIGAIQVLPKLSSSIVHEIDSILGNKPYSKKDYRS
# Alpha-2C adrenergic receptor (Homo sapiens), sequence (P18825 whole entry, looked up): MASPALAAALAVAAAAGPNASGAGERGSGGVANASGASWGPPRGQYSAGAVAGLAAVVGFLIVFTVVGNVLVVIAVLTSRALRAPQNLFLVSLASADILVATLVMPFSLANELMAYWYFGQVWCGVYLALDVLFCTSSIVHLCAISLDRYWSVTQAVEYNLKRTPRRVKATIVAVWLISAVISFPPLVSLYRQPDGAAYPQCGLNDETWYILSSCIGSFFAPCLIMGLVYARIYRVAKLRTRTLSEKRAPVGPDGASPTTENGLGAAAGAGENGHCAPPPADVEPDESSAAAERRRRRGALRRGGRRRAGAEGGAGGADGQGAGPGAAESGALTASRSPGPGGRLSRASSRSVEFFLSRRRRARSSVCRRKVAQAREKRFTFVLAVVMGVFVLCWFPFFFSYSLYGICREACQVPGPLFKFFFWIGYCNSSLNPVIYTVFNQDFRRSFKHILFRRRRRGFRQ
SMILES,cell count [1],inhibition [1],inhibition of aggregation [2],nuclei count [2] [%],inhibition [3],nuclei count [3] [%],fluorescence slope [4],NADPH fluorescence slope [5],slope [6],inhibition [7],inhibition [8]
Cc1ccc(NC(=O)CSc2nnc(-c3ccccn3)n2C)cc1,644,14.4% (inactive),6.7% (inactive),92.4,0.6% (inactive),111,-0.418 (inactive),-2.7e-05 (inactive),0.00462 (inactive),0.794% (inactive),-5.25% (inactive)
COc1ccc(N2C(=O)CCC(C(=O)N3CCCCC3)C2c2ccc(OC)c(OC)c2)cc1 (stereo not given),164,-1.9% (inactive),21.6% (inactive),96.5,-17.5% (inactive),97,-0.412 (inactive),5.3e-05 (inactive),0.00625 (inactive),12.8% (inactive),21.7% (inactive)
O=C(NC1CCCc2ccccc21)c1ccc(CNc2c(N3CCOCC3)c(=O)c2=O)cc1 (stereo not given),644,-3.4% (inactive),36.3% (active),51.3,-52.7% (inactive),108,-0.55 (inactive),-2.5e-06 (inactive),0.00556 (inactive),12.8% (inactive),27% (inactive)
CCCC(=O)Nc1ccccc1-c1nnn(CC(=O)Nc2ccc(OC)cc2)n1,674,21.5% (inactive),-11.7% (inactive),115,-36.7% (inactive),83.3,-0.36 (inactive),1e-05 (inactive),0.0062 (inactive),14.1% (inactive),13.7% (inactive)
O=S1(=O)N=C(Nc2nc3c(s2)CCCC3)c2ccccc21,319,-4.2% (inactive),5% (inactive),102,-33.1% (inactive),111,-0.468 (inactive),5.2e-05 (inactive),0.00562 (inactive),-62.5% (inactive),-97.7% (inactive)
Cc1ccccc1NC(=O)C1CCCN(S(=O)(=O)c2cnc[nH]2)C1 (stereo not given),726,-11% (inactive),21.2% (inactive),109,-26.7% (inactive),124,-0.564 (inactive),-2e-05 (inactive),0.0067 (inactive),10.6% (inactive),32.6% (inactive)
COc1ccccc1N1CCN(C(=O)c2c(-c3c(Cl)cccc3Cl)noc2C)CC1,652,-11.7% (inactive),3.7% (inactive),90.6,-24.6% (inactive),110,-0.377 (inactive),-2.9e-05 (inactive),0.00504 (inactive),18.3% (inactive),38.3% (inactive)
CCOC(=O)N1CCN(C(c2ccc(Cl)cc2)c2sc3nc(C)nn3c2O)CC1 (stereo not given),709,-8% (inactive),0.3% (inactive),104,-25% (inactive),106,-0.412 (inactive),-3.7e-05 (inactive),0.00503 (inactive),9.66% (inactive),19.5% (inactive)
COc1ccc(C(=O)Nc2cccc(C)c2)cc1S(=O)(=O)N1CCOCC1,550,-25.9% (inactive),0.7% (inactive),102,-48.3% (inactive),111,-0.572 (inactive),-5.7e-05 (inactive),0.0063 (inactive),6.15% (inactive),3.92% (inactive)
CS(=O)(=O)N(CC(=O)NCCSCc1cccc(Cl)c1)c1ccc2c(c1)OCO2,233,-4.5% (inactive),35.8% (active),96.5,32.5% (inactive),71.4,-0.528 (inactive),-5.8e-05 (inactive),0.00685 (inactive),-12% (inactive),1.85% (inactive)
NC(=O)COC(=O)c1ccc(S(=O)(=O)N2CCCCCC2)cc1,449,-7.8% (inactive),6.3% (inactive),104,-17.6% (inactive),116,-0.348 (inactive),-6.2e-05 (inactive),0.00701 (inactive),11% (inactive),14% (inactive)
CCc1ccc(NC(=O)CS(=O)CC(=O)NCC2OCCc3ccccc32)cc1 (stereo not given),698,-4.5% (inactive),6.4% (inactive),102,-119% (inactive),114,-0.415 (inactive),-3.6e-05 (inactive),0.00515 (inactive),9.39% (inactive),13.4% (inactive)
CCOc1ncccc1C(=O)Nc1ccc(Cl)cc1,861,-15% (inactive),-9.2% (inactive),121,-36.9% (inactive),105,-0.44 (inactive),-3.2e-06 (inactive),0.0068 (inactive),10.1% (inactive),35.6% (inactive)
COc1ccc(NC(=O)CN(c2ccc(C)cc2)S(C)(=O)=O)c(OC)c1,498,10.1% (inactive),-0.7% (inactive),92.5,-180% (inactive),139,-0.392 (inactive),-6e-05 (inactive),0.0037 (inactive),4.75% (inactive),25.6% (inactive)
Cc1cc(C)c2c(CC(=O)NCc3ccco3)coc2c1,262,5.7% (inactive),23.9% (inactive),74.9,34.3% (inactive),60.6,-0.324 (inactive),4e-05 (inactive),0.00608 (inactive),10.9% (inactive),21.2% (inactive)
O=c1oc2ccccc2c(O)c1C=NCc1ccccn1,452,7.6% (inactive),2.3% (inactive),98.7,-63.5% (inactive),95.8,-0.509 (inactive),-4.5e-05 (inactive),0.00647 (inactive),-8.1% (inactive),22.7% (inactive)
Cc1ccc(-c2nc3ncccc3o2)cc1NC(=O)c1ccco1,317,0.6% (inactive),-1.4% (inactive),102,-107% (inactive),102,-0.429 (inactive),2.8e-06 (inactive),0.00563 (inactive),-1.98% (inactive),14.6% (inactive)
COc1cc(NC(=O)c2cc(CC(C)C)on2)c(OC)cc1Cl,558,-6% (inactive),13.1% (inactive),95.8,-15.3% (inactive),106,-0.575 (inactive),5.1e-07 (inactive),0.00662 (inactive),10.7% (inactive),46.6% (inactive)
O=C(Cn1ncc2c(=O)oc3ccccc3c21)NCC1CCCO1 (stereo not given),725,6.6% (inactive),-2.2% (inactive),111,-40.1% (inactive),125,-0.61 (inactive),-1.2e-05 (inactive),0.0073 (inactive),4.27% (inactive),9.41% (inactive)
Cc1cc(=O)n(C)c(=O)n1CCCNc1ccccc1,489,-13.1% (inactive),-3% (inactive),126,-19.5% (inactive),113,-0.333 (inactive),-3.7e-05 (inactive),0.00566 (inactive),-2.79% (inactive),6.15% (inactive)
Cc1noc(C)c1COC(=O)c1ccccc1Oc1ccccc1,583,-25.6% (inactive),-12% (inactive),106,-22.7% (inactive),146,-0.627 (inactive),-3.8e-07 (inactive),0.00533 (inactive),4.67% (inactive),22.4% (inactive)
CC1CCCCN1CCNS(=O)(=O)c1ccc2c(c1)oc(=O)n2C (stereo not given),248,0.3% (inactive),4.6% (inactive),89.3,18.9% (inactive),88.9,-0.424 (inactive),-6.8e-05 (inactive),0.00417 (inactive),15.8% (inactive),18.5% (inactive)
Cc1cccc2c(=O)oc(-c3ccc4c(c3)C(=O)N(CC3CCCO3)C4=O)nc12 (stereo not given),349,1.9% (inactive),-22.2% (inactive),107,-6.3% (inactive),58.4,-0.521 (inactive),2.4e-05 (inactive),0.0053 (inactive),16.1% (inactive),14.4% (inactive)
O=C(NC1CCN(Cc2ccccc2)CC1)C1CCN(S(=O)(=O)c2cccc3cccnc23)CC1,526,-11.6% (inactive),7.8% (inactive),83.4,-4.4% (inactive),99.2,-0.561 (inactive),7.4e-08 (inactive),0.00666 (inactive),-12.5% (inactive),8.2% (inactive)
CSCCC(NC(=O)OC(C)(C)C)C(=O)NC(CC(C)C)C(N)=O (stereo not drawn) (Boc-Met-Leu-NH2; configuration not given here),396,-2.1% (inactive),-0.6% (inactive),114,7.9% (inactive),101,-0.577 (inactive),3.1e-05 (inactive),0.00653 (inactive),5.67% (inactive),22% (inactive)
